Out of some 5,500 compounds screened, about 2,000 (36%) were called active. Roughly 18% stayed inconclusive and do not appear here. Rule as the data show it: active = normalized growth mostly below about 0.91 (no sharp cut-off); inconclusive = no clear call, values can overlap the other calls; inactive = mostly above about 0.92. This is one part of the list.
Experiment: chemical genetic growth profiling, strain panel (AID 1159580);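 also: tested at 20 µM; growth read once vehicle control cultures reached saturation at 30 °C; 1 = growth at the plate median or of vehicle wells; lower values mean less growth of the strain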
Settings: S. cerevisiae deletion strains, growth OD

Measured: normalized growth

COc1cc(O)c2c(=O)c(O)c(-c3ccc(O)c(O)c3)oc2c1
active: locus YAL021C, strain ccr4, active compounds read low 0.466 | locus YAL026C, strain drs2, active compounds read low 0.678 | locus YAL030W, strain snc1, active compounds read low 0.886 | locus YBL061C, strain skt5, active compounds read low 0.794 | locus YBR009C, strain hhf1, active compounds read low 0.773 | locus YBR023C, strain chs3, active compounds read low 0.693 | locus YBR231C, strain swc5, active compounds read low 0.72 | locus YBR279W, strain paf1, active compounds read low 0.829 | locus YCL011C, strain gbp2, active compounds read low 0.803 | locus YCL016C, strain dcc1, active compounds read low 0.865 | locus YCL069W, strain vba3, active compounds read low 0.846 | locus YCR088W, strain abp1, active compounds read low 0.912 | locus YDR069C, strain doa4, active compounds read low 0.467 | locus YDR137W, strain rgp1, active compounds read low 0.659 | locus YDR297W, strain sur2, active compounds read low 0.787 | locus YDR334W, strain swr1, active compounds read low 0.755 | locus YDR335W, strain msn5, active compounds read low 0.761 | locus YEL003W, strain gim4, active compounds read low 0.795 | locus YEL037C, strain rad23, active compounds read low 0.823 | locus YEL061C, strain CIN8 (second series), active compounds read low 0.907 | locus YER015W, strain faa2, active compounds read low 0.66 | locus YER016W, strain bim1, active compounds read low 0.895 | locus YER111C, strain swi4, active compounds read low 0.793 | locus YER155C, strain BEM2 (second series), active compounds read low 0.789 | locus YFR010W, strain ubp6, active compounds read low 0.736 | locus YGL173C, strain kem1, active compounds read low 0.657 | locus YGL253W, strain hxk2, active compounds read low 0.693 | locus YHR013C, strain ard1, active compounds read low 0.808 | locus YHR027C, strain rpn1, active compounds read low 0.549 | locus YHR129C, strain ARP1, active compounds read low 0.875 | locus YHR142W, strain chs7, active compounds read low 0.622 | locus YJL092W, strain hpr5, active compounds read low 0.885 | locus YJL095W, strain BCK1 (second series), active compounds read low 0.746 | locus YJL129C, strain trk1, active compounds read low 0.867 | locus YJL164C, strain tpk1, active compounds read low 0.723 | locus YJL166W, strain qcr8, active compounds read low 0.819 | locus YJL187C, strain SWE1 (second series), active compounds read low 0.776
inactive: locus YAL013W, strain DEP1, active compounds read low 0.998 | locus YBR021W, strain FUR4, active compounds read low 1.01 | locus YBR171W, strain sec66, active compounds read low 0.932 | locus YBR229C, strain ROT2, active compounds read low 0.987 | locus YCL029C, strain bik1, active compounds read low 1.01 | locus YDL005C, strain med2, active compounds read low 1 | locus YDL035C, strain GPR1, active compounds read low 0.931 | locus YDL040C, strain nat1, active compounds read low 0.988 | locus YDL074C, strain BRE1, active compounds read low 0.822 | locus YDL101C, strain DUN1, active compounds read low 0.911 | locus YDL185W, strain tfp1, active compounds read low 0.995 | locus YDL192W, strain arf1, active compounds read low 0.986 | locus YDR001C, strain nth1, active compounds read low 0.954 | locus YDR101C, strain arx1, active compounds read low 0.992 | locus YDR159W, strain sac3, active compounds read low 0.891 | locus YDR162C, strain NBP2, active compounds read low 0.948 | locus YDR195W, strain ref2 1.02 | locus YDR318W, strain mcm21, active compounds read low 0.986 | locus YDR388W, active compounds read low 1.01 | locus YDR392W, strain spt3, active compounds read low 0.838 | locus YDR502C, strain sam2, active compounds read low 0.981 | locus YEL061C, strain CIN8, active compounds read low 0.966 | locus YER110C, active compounds read low 1.03 | locus YER155C, strain BEM2, active compounds read low 1.01 | locus YER167W, strain BCK2, active compounds read low 1.02 | locus YGL078C, strain dbp3, active compounds read low 1.01 | locus YGL086W, strain mad1, active compounds read low 0.933 | locus YGL167C, strain pmr1, active compounds read low 0.949 | locus YGL227W, strain vid30, active compounds read low 1.01 | locus YGL240W, strain doc1, active compounds read low 0.961 | locus YGL248W, strain PDE1, active compounds read low 0.915 | locus YGR135W, strain pre9, active compounds read low 0.984 | locus YGR252W, strain gcn5, active compounds read low 1.03 | locus YHR030C, strain SLT2, active compounds read low 0.971 | locus YHR079C, strain IRE1 (second series), active compounds read low 1.02 | locus YHR094C, strain hxt1, active compounds read low 1.02 | locus YHR200W, strain rpn10, active compounds read low 0.997 | locus YIL066C, strain RNR3, active compounds read low 0.974 | locus YIL073C, strain SPO22, active compounds read low 0.925 | locus YIL125W, strain kgd1, active compounds read low 0.981 | locus YIR030C, strain dcg1, active compounds read low 1.01 | locus YJL095W, strain BCK1, active compounds read low 0.822 | locus YJL115W, strain asf1, active compounds read low 0.968 | locus YJL134W, strain LCB3, active compounds read low 0.986 | locus YJL154C, strain vps35, active compounds read low 0.957 | locus YJL168C, strain set2, active compounds read low 1.03 | locus YJR043C, strain POL32, active compounds read low 0.896
